# Measurements reported in the supplement of paper PMC6378613.
# Compound: Cc1ccc(-c2ccc3c(ccc4sc5c(c43)NC[C@@H](C)NC5=O)n2)cn1
# Assay: kinase activity remaining relative to vehicle control; higher = less inhibition
# Experimental: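 In vitro radiometric kinase profiling of the MK2 inhibitor PF-3644022 at 0.1, 1 and 10 µM against a panel of kinases (MRC International Centre for Kinase Profiling, Dundee). Read-out is % kinase activity remaining relative to the vehicle control, mean of n=2.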
# UniProt P04629, sequence (P04629 whole entry, looked up): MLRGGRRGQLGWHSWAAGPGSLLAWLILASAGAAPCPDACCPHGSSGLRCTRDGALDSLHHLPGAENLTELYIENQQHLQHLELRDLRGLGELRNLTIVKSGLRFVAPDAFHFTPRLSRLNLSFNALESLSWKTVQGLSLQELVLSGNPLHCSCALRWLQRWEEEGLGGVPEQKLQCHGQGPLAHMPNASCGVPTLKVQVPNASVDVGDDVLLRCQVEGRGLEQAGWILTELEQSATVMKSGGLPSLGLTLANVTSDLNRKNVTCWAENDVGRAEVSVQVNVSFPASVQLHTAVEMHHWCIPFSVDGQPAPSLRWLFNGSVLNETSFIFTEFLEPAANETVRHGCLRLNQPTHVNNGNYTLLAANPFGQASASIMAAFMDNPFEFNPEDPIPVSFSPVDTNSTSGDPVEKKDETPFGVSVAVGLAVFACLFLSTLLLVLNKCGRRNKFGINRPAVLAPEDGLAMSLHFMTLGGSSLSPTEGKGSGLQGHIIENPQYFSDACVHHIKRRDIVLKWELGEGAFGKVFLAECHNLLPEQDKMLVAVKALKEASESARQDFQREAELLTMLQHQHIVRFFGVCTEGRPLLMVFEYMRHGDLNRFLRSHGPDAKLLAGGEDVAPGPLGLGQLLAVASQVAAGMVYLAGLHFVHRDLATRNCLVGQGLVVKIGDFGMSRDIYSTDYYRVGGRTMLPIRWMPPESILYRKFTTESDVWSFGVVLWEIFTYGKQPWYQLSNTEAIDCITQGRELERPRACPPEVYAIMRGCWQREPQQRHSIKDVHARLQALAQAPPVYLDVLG
# UniProt P06239, sequence (P06239 whole entry, looked up): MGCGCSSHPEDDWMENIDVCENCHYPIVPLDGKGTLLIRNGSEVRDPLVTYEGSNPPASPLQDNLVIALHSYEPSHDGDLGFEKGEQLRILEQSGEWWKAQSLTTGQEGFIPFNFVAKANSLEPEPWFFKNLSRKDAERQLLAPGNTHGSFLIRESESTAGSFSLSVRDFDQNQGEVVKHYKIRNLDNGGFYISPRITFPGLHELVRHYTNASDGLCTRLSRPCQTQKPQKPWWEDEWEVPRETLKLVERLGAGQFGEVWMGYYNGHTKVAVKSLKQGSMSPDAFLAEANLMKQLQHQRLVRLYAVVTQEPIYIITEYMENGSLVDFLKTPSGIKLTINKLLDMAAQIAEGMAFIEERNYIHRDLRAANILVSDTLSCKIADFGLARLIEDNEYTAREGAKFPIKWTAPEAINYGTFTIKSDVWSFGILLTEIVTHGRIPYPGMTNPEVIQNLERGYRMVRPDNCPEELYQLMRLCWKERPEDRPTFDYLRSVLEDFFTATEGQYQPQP
# UniProt P51812, sequence (P51812 whole entry, looked up): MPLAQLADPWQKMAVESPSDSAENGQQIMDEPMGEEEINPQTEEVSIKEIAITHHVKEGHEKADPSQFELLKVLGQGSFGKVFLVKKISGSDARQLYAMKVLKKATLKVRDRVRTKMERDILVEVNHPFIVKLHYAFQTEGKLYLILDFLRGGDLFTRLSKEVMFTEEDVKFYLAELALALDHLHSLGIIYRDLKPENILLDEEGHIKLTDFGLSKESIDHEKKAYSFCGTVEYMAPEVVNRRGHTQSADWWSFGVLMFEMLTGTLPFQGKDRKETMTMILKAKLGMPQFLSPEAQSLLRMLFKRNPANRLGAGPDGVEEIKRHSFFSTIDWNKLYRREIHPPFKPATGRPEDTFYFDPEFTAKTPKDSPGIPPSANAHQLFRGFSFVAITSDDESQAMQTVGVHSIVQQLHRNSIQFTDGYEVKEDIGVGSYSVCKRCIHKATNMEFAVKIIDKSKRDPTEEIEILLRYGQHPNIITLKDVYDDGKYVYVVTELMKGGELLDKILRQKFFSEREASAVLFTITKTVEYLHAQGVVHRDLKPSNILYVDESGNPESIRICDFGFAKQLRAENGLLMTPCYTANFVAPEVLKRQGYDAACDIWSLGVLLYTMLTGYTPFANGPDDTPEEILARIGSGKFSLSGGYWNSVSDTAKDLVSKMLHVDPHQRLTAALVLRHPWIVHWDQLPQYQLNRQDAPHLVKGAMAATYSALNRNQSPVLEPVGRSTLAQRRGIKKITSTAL
# UniProt Q92630, sequence (Q92630 whole entry, looked up): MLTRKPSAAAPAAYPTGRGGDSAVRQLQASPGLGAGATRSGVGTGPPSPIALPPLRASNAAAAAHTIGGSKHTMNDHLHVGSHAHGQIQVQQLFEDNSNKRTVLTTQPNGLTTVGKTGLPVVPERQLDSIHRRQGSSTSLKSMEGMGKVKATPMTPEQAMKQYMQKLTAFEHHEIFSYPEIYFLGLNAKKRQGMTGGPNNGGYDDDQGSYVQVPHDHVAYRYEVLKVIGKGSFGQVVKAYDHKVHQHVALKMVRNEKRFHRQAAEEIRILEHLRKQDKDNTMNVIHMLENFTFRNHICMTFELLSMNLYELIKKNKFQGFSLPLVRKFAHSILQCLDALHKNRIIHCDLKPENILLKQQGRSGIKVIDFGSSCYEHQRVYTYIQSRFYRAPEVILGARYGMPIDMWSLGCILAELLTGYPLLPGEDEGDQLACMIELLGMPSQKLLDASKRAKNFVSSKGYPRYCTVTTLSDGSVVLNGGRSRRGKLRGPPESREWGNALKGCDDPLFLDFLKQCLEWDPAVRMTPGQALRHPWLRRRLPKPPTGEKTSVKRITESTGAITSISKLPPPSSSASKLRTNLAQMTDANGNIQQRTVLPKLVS
# UniProt P51617, sequence (P51617 whole entry, looked up): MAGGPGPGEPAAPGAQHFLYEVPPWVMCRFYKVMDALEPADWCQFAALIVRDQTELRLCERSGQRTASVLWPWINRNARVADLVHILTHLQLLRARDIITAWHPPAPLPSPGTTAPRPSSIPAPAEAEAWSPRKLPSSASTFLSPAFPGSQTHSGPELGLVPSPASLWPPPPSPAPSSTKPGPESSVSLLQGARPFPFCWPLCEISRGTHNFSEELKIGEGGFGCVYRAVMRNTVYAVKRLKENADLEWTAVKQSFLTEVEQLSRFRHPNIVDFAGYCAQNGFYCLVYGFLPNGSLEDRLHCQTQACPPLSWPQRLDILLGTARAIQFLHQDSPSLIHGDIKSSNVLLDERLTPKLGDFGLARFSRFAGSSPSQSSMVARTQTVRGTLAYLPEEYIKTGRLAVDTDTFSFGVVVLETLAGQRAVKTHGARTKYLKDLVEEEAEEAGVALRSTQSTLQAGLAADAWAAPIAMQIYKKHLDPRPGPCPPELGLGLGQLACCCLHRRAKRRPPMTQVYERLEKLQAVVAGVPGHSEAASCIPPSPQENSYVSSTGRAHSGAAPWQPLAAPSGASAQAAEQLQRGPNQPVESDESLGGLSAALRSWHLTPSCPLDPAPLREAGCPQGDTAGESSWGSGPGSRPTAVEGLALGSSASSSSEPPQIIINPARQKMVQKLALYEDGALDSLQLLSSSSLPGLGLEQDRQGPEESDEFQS
# UniProt Q8IVH8, sequence (Q8IVH8 whole entry, looked up): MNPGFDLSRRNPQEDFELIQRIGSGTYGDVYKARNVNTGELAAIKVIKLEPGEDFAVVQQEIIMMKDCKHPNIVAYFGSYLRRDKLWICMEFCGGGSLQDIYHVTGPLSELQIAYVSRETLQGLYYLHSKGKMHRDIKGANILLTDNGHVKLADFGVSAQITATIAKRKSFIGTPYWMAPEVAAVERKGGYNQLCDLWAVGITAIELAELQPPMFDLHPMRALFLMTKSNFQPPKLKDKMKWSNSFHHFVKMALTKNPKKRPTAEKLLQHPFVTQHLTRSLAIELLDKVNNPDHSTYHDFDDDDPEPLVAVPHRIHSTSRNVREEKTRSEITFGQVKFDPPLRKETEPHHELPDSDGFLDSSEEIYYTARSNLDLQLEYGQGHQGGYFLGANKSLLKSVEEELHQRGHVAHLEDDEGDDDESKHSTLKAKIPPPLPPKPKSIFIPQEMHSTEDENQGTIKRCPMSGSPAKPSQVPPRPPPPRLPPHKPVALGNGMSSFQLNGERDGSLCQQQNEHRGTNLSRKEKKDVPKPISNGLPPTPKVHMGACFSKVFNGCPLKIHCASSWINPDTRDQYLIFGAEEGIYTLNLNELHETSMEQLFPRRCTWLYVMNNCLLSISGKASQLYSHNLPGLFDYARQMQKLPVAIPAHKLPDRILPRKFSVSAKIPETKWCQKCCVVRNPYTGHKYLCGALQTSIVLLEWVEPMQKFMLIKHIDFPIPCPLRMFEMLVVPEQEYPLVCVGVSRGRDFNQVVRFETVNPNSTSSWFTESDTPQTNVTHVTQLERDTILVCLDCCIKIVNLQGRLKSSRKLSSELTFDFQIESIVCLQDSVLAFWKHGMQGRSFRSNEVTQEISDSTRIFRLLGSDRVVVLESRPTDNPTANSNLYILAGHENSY
# UniProt P28482, sequence (P28482 whole entry, looked up): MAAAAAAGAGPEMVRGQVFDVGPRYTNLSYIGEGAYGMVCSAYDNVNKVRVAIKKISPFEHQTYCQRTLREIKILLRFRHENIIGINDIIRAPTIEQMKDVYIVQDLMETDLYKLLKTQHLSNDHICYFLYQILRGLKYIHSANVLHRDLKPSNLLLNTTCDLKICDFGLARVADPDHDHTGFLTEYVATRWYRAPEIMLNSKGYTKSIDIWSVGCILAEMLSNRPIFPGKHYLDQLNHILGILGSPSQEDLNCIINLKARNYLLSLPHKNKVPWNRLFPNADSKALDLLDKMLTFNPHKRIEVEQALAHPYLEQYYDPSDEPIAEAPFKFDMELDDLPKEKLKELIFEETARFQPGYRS
# UniProt P50750, sequence (P50750 whole entry, looked up): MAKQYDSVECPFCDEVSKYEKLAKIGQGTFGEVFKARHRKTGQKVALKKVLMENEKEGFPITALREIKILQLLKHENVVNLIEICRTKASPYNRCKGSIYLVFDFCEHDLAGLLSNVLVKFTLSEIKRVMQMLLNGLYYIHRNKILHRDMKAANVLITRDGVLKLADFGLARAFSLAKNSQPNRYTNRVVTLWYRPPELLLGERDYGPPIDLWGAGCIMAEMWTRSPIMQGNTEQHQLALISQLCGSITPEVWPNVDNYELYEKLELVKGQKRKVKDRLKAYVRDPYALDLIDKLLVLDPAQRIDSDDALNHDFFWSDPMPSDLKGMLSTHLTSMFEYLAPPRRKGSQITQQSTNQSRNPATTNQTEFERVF
Target,kinase activity remaining (inhibitor concentration 0.1 µM) [%],kinase activity remaining (inhibitor concentration 1 µM) [%],kinase activity remaining (inhibitor concentration 10 µM) [%]
TTBK1 (UniProt Q5TCY1),103,104,96
GCK (UniProt P35557),109,89,19
IRR (UniProt P14616),99,79,53
PKC gamma,118,110,101
MST2 (UniProt Q13188),131,135,100
WNK1 (UniProt Q9H4A3),113,108,119
PKC zeta,115,112,106
ERK2 (UniProt P28482),102,84,81
Aurora A,126,102,84
IKK epsilon,98,95,44
PDK1 (UniProt Q15118),104,107,95
DYRK2 (UniProt Q92630),101,105,52
BRSK2 (UniProt Q8IWQ3),77,32,8
CDK9-Cyclin T1 (UniProt P50750),109,96,51
PLK1 (UniProt P53350),102,114,98
MLK3 (UniProt Q16584),114,102,73
AMPK (hum),68,21,6
EPH-B1,113,106,106
EPH-B4,110,106,99
SIK3 (UniProt Q9Y2K2),98,99,73

Target,kinase activity remaining (inhibitor concentration 0.1 µM) [%],kinase activity remaining (inhibitor concentration 1 µM) [%],kinase activity remaining (inhibitor concentration 10 µM) [%]
DYRK1A (UniProt Q13627),80,31,8
ULK1 (UniProt O75385),115,89,75
Lck (UniProt P06239),108,95,86
S6K1,99,95,80
SRPK1 (UniProt Q96SB4),89,63,19
MAPKAP-K2,24,9,2
BRK (UniProt Q13882),121,94,92
BRSK1 (UniProt Q8TDC3),86,55,29
TrkA (UniProt P04629),121,100,83
PIM3 (UniProt Q86V86),55,18,3
JNK3 (UniProt P53779),120,104,102
PRK2 (UniProt Q16513),108,101,81
EF2K,106,97,85
ASK1 (UniProt Q99683),106,80,10
TLK1 (UniProt Q9UKI8),113,107,100
AMPK,93,38,9
CAMK1 (UniProt Q14012),96,97,68
p38 gamma MAPK,108,115,97
IRAK1 (UniProt P51617),104,77,27
RSK1 (UniProt Q15418),106,100,76

Target,kinase activity remaining (inhibitor concentration 0.1 µM) [%],kinase activity remaining (inhibitor concentration 1 µM) [%],kinase activity remaining (inhibitor concentration 10 µM) [%]
TAK1,113,109,70
BTK (UniProt Q06187),120,118,107
PRAK (UniProt Q8IW41),126,67,24
PKC alpha,101,113,90
LKB1 (UniProt Q15831),118,103,97
CLK2 (UniProt P49760),86,43,9
ERK8 (UniProt Q8TD08),96,79,38
MEKK1 (UniProt Q13233),102,109,109
RIPK2 (UniProt O43353),93,94,39
MAP4K3 (UniProt Q8IVH8),98,72,41
TBK1 (UniProt Q9UHD2),110,87,96
ZAP70 (UniProt P43403),93,100,95
ERK1 (UniProt P27361),111,108,112
PIM2 (UniProt Q9P1W9),103,103,66
FGF-R1,95,91,68
DYRK3 (UniProt O43781),111,84,40
RSK2 (UniProt P51812),104,79,50
EIF2AK3 (UniProt Q9NZJ5),114,101,73
NEK2a (UniProt P51955),108,99,88
MPSK1 (UniProt O75716),117,118,105
